These results are taken from PubChem BioAssay (EPA / NIEHS).

Where “and” joins values, the source holds several entries; their conditions need not be identical. Identical values can stand only once. Inconclusive results are not listed. More than one record can exist for a structure, and the calls need not agree. Calls of active or inactive are those of the source. The calls were made as follows, unless noted: active = hit-call score of the fitted dose curve at least 0.9, where 1 is the maximum; inactive = score below 0.9.

Experiment [1] deals with Retinoic acid receptor RXR-alpha (Homo sapiens) (UniProt P19793). Kind of experiment: ATG_RXRa_TRANS: Attagene TRANS-FACTORIAL HepG2 Assay for human Retinoid X Receptor alpha (RXRa) (AID 2283012; active = hit-call score of the fitted dose curve at least 0.9, where 1 is the maximum). The essentials: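 Cells (HepG2) carried transiently transfected GAL4-responsive reporter units. Following a 24 h chemical incubation, reporter mRNA induction was read via RT-PCR fragment analysis; DMSO served as negative control and baseline.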
Sequence of Retinoic acid receptor RXR-alpha (Homo sapiens) (P19793 whole entry, looked up, the tested form may be a part): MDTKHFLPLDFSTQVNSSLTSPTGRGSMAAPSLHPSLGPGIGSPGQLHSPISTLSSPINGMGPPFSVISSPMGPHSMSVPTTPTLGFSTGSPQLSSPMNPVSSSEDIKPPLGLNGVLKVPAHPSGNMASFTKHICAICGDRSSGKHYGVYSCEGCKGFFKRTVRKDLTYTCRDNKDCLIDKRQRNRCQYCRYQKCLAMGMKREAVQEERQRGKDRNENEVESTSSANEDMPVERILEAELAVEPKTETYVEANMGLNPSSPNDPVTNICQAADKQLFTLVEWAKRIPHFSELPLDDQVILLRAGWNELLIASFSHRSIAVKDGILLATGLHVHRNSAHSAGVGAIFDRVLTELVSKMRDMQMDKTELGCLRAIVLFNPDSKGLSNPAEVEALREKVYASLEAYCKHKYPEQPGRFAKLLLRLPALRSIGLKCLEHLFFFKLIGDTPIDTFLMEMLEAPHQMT

Experiment [2] addresses human Retinoid X Receptor beta (RXRb), RXRB (gene 6257) (UniProt P28702). Kind of experiment: ATG_RXRb_TRANS: Attagene TRANS-FACTORIAL HepG2 Assay for human Retinoid X Receptor beta (RXRb) (AID 2283013; active = hit-call score of the fitted dose curve at least 0.9, where 1 is the maximum). The essentials: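 Multiplexed TRANS reporter assay in HepG2; 24 h dosing; reporter mRNA by RT-PCR/CE fluorescence; gain-of-signal relative to DMSO.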
Read-out in experiment [3]: E-selectin (Homo sapiens) (UniProt P16581)
The experiment is described as follows: BSK_3C_Eselectin: BioMAP Diversity Plus: 3C Assay for Eselectin Biomarker Activity (AID 2283015).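 As to outcome: cell surface E-selectin protein quantified by ELISA 24 h after dosing.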 The note with it: primary human endothelial cells (HUVEC); actives raise or lower the signal. The essentials:
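E-selectin ELISA readout, fitted bidirectionally relative to DMSO, taken 24 h post-dosing in HUVEC cultures of the 3C system. Overt cytotoxicity tracked with sulforhodamine B staining of parallel wells.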

Read-out in experiment [4]: Interleukin-1 alpha (IL1a), IL1A (gene 3552)
Kind of experiment: BSK_BE3C_IL1a: BioMAP Diversity Plus: BE3C Assay for Interleukin-1 alpha (IL1a) Biomarker Activity (AID 2283016). Particulars: primary human bronchial epithelial cells; actives raise or lower the signal. A digest of the protocol:
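Cultures of primary human bronchial epithelial cells receive test chemical. After 24 h, IL-1a is quantified by ELISA, while parallel wells are fixed in TCA and SRB-stained for total protein. Changes in either direction are fitted relative to DMSO.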

Read-out in experiment [5]: Monocyte Chemoattractant Protein-1 (MCP1), CCL2 (gene 6347)
Kind of experiment: BSK_3C_MCP1: BioMAP Diversity Plus: 3C Assay for Monocyte Chemoattractant Protein-1 (MCP1) Biomarker Activity (AID 2283017). The note with it: primary human endothelial cells (HUVEC); actives raise or lower the signal. The essentials:
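MCP-1 was measured by ELISA 24 h after dosing in primary HUVEC 3C cultures and fitted in both directions relative to DMSO; cytotoxicity was checked by SRB total-protein staining in parallel wells.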

Read-out in experiment [6]: Monocyte Chemoattractant Protein-1 (MCP1), CCL2 (gene 6347)
The experiment is described as follows: BSK_4H_MCP1: BioMAP Diversity Plus: 4H Assay for Monocyte Chemoattractant Protein-1 (MCP1) Biomarker Activity (AID 2283018). Particulars: primary human endothelial cells (HUVEC); actives raise or lower the signal. The essentials:
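Readout: MCP-1 ELISA on compound-treated HUVEC, sampled 24 h post-dosing. Baseline and negative control DMSO; bidirectional fit. Overt toxicity checked alongside by sulforhodamine B protein staining at time of biomarker measurement.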

Read-out in experiment [7]: Human Leukocyte Antigen - DR isotype (HLADR), HLA-DRA (gene 3122)
Kind of experiment: BSK_3C_HLADR: BioMAP Diversity Plus: 3C Assay for Human Leukocyte Antigen - DR isotype (HLADR) Biomarker Activity (AID 2283019).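 As to outcome: ELISA of cell-surface HLA-DR on HUVEC 24 h after dosing.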 Particulars: primary human endothelial cells (HUVEC); actives raise or lower the signal. The essentials:
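Bidirectional fitting against DMSO was applied to the HLA-DR ELISA signal from human umbilical vein endothelial cells, 24 h post-dose. Cytotoxicity came from parallel SRB total-protein staining; 3C proliferation was counted by SRB at 48 h.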

Read-out in experiment [8]: Interleukin-8 (IL8), CXCL8 (gene 3576)
The experiment is described as follows: BSK_3C_IL8: BioMAP Diversity Plus: 3C Assay for Interleukin-8 (IL8) Biomarker Activity (AID 2283020). Particulars: primary human endothelial cells (HUVEC); actives raise or lower the signal. The essentials:
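Human vascular endothelial cells (umbilical vein) in the 3C system; IL-8 level detected by ELISA at 24 h post-dose, with DMSO as baseline.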

Read-out in experiment [9]: Monokine induced gamma interferon (MIG), CXCL9 (gene 4283)
The experiment is described as follows: BSK_3C_MIG: BioMAP Diversity Plus: 3C Assay for Monokine induced gamma interferon (MIG) Biomarker Activity (AID 2283021).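 As to AC50: MIG protein level measured by immunoassay in the treated endothelial cultures.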 The note with it: primary human endothelial cells (HUVEC); actives raise or lower the signal. The essentials:
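After 24 h of treatment, human umbilical vein endothelial cultures (3C system) had their MIG biomarker level determined by ELISA, with DMSO serving as negative control.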

Experiment [10] has as its target human Vitamin D Receptor (VDR), VDR (gene 7421) (UniProt P11473). The experiment is described as follows: ATG_VDR_TRANS: Attagene TRANS-FACTORIAL HepG2 Assay for human Vitamin D Receptor (VDR) (AID 2283022; active = hit-call score of the fitted dose curve at least 0.9, where 1 is the maximum). The essentials: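 Transactivation by an exogenous VDR-Gal4 chimera in transiently transfected HepG2 cells was measured as reporter transcript level 24 hours after chemical treatment. RT-PCR products were analysed by capillary electrophoresis and fitted in the positive direction relative to DMSO.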

Experiment [11] can be described thus: BSK_3C_SRB: Viability Assessment in the BioMAP Diversity Plus: 3C Assay (AID 2283023).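 Also: fitted both ways against DMSO so a hit may be signal rise or drop.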 The note with it: primary human endothelial cells (HUVEC). A digest of the protocol:
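Cytotoxicity readout in parallel HUVEC 3C cultures: after 24 h compound exposure, cells fixed with 10% TCA, stained with 0.1% SRB and read at 560 nm. Gain or loss relative to DMSO fitted.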

Read-out in experiment [12]: Matrix Metallopeptidase 1 (MMP1), MMP1 (gene 4312)
Kind of experiment: BSK_BE3C_MMP1: BioMAP Diversity Plus: BE3C Assay for Matrix Metallopeptidase 1 (MMP1) Biomarker Activity (AID 2283024). Particulars: primary human bronchial epithelial cells; actives raise or lower the signal. The essentials:
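Dose cells, wait 24 h, run MMP1 ELISA; cells are human bronchial epithelial primaries. Both increases and decreases relative to DMSO counted.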

The nature of experiment [13]: BSK_3C_Vis: BioMAP Diversity Plus: 3C Assay for Morphology Visualization (AID 2283025).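 Also: fitted both ways so gain or loss versus DMSO counts.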 Particulars: primary human endothelial cells (HUVEC). The essentials: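 Endothelial cells from human umbilical vein were treated with test chemicals for 24 h and inspected by light microscopy for changes in cell conformation.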
Read-out in experiment [14]: Pselectin, SELP (gene 6403)
The experiment is described as follows: BSK_4H_Pselectin: BioMAP Diversity Plus: 4H Assay for Pselectin Biomarker Activity (AID 2283026). Particulars: primary human endothelial cells (HUVEC); actives raise or lower the signal. The essentials:
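Human vascular endothelium from umbilical vein; P-selectin measured by ELISA at 24 h post-dose, with cytotoxicity checked by sulforhodamine B total-protein staining in parallel cultures (0.1% SRB after 10% TCA fixation, read at 560 nm).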

A short description of experiment [15]: BSK_4H_SRB: Viability Assessment in the BioMAP Diversity Plus: 4H Assay (AID 2283027).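 Also: cells exposed to compound for 24 h before staining.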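 As to AC50: curves fitted both ways versus DMSO so AC50 may be loss or gain.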 Particulars: primary human endothelial cells (HUVEC). The essentials: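 Human umbilical vein endothelial cells, 24 h after chemical dosing; total protein measured by 0.1% sulforhodamine B staining after 10% TCA fixation, read at 560 nm. Bidirectional fitting against DMSO.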

Experiment [16] can be described thus: BSK_BE3C_SRB: Viability Assessment in the BioMAP Diversity Plus: BE3C Assay (AID 2283028). The note with it: primary human bronchial epithelial cells. A digest of the protocol: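 Cytotoxicity read-out: SRB (0.1%) staining of TCA-fixed (10%) human lung bronchial epithelial cells, absorbance 560 nm, 24 h post-dosing. Curves fitted both directions relative to DMSO.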

Read-out in experiment [17]: Thrombomodulin, THBD (gene 7056)
Kind of experiment: BSK_3C_Thrombomodulin: BioMAP Diversity Plus: 3C Assay for Thrombomodulin Biomarker Activity (AID 2283029). Particulars: primary human endothelial cells (HUVEC); actives raise or lower the signal. The essentials:
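Thrombomodulin ELISA, human primary HUVEC, 24 h post-dose; data fitted in both directions relative to DMSO.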

In experiment [18] the target is human Thyroid Receptor alpha (THRa1), THRA (gene 7067) (UniProt P10827). The experiment is described as follows: ATG_THRa1_TRANS: Attagene TRANS-FACTORIAL HepG2 Assay for human Thyroid Receptor alpha (THRa1) (AID 2283014; active = hit-call score of the fitted dose curve at least 0.9, where 1 is the maximum). The essentials:
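Transcripts from GAL4-UAS-driven reporters, measured after 24 h compound exposure by RT-PCR plus capillary electrophoresis of 6-FAM-labeled fragments, were fitted for gain of signal relative to DMSO. Cells: transiently transfected HepG2 expressing NR-Gal4 chimeras.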

For experiment [19], the target named is human RAR-related Orphan Receptor gamma (RORg), RORC (gene 6097) (UniProt P51449). Kind of experiment: ATG_RORg_TRANS: Attagene TRANS-FACTORIAL HepG2 Assay for human RAR-related Orphan Receptor gamma (RORg) (AID 2283011; active = hit-call score of the fitted dose curve at least 0.9, where 1 is the maximum). A digest of the protocol: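 Reporter transcripts from a transfected RORg-GAL4 chimera in HepG2 cells were quantified 24 h after dosing by RT-PCR, 6-FAM labelling, HpaI digestion and capillary electrophoresis; increases over DMSO baseline were fitted.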
Sequence of human RAR-related Orphan Receptor gamma (RORg), RORC (gene 6097) (P51449 whole entry, looked up, the tested form may be a part): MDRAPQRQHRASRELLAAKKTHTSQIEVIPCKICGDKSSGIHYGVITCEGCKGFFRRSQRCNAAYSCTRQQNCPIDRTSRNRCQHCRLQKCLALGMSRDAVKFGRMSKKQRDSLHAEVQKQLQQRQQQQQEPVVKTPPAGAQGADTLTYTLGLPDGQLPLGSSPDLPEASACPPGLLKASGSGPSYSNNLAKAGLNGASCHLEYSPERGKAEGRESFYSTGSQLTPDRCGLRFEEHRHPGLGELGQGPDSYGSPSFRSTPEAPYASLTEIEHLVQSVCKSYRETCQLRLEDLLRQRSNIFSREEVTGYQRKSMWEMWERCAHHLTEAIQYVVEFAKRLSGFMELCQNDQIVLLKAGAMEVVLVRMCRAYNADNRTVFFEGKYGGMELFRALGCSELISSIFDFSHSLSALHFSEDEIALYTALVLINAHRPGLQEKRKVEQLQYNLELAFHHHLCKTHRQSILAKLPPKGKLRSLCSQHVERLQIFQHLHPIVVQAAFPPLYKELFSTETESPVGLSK

Sequence of human Thyroid Receptor alpha (THRa1), THRA (gene 7067) (P10827 whole entry, looked up, the tested form may be a part): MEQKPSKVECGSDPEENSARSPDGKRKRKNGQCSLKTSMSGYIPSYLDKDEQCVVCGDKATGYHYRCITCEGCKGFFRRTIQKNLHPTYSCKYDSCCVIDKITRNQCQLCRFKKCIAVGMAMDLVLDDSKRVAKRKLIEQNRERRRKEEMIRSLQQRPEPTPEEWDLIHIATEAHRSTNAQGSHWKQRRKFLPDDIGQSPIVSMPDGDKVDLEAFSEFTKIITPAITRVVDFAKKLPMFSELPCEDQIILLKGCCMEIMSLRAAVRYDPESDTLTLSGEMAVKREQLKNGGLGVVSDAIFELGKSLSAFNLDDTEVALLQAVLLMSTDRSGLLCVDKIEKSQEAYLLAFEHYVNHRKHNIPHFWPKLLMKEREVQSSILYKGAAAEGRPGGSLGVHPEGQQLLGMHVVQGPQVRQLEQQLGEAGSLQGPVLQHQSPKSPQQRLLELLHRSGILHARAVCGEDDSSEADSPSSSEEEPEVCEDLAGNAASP
Sequence of human Vitamin D Receptor (VDR), VDR (gene 7421) (P11473 whole entry, looked up, the tested form may be a part): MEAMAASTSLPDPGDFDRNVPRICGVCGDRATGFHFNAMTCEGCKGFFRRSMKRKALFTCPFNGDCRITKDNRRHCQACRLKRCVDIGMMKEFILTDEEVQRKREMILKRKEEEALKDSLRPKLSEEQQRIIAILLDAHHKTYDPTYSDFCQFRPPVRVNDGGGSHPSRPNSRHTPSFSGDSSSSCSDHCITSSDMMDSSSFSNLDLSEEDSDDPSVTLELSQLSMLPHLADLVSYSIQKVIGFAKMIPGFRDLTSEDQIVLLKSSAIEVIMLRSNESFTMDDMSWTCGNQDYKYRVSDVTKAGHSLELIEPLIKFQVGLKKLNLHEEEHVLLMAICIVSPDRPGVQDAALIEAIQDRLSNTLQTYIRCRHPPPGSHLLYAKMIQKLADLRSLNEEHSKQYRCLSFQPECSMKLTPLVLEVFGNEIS
Sequence of E-selectin (Homo sapiens) (P16581 whole entry, looked up): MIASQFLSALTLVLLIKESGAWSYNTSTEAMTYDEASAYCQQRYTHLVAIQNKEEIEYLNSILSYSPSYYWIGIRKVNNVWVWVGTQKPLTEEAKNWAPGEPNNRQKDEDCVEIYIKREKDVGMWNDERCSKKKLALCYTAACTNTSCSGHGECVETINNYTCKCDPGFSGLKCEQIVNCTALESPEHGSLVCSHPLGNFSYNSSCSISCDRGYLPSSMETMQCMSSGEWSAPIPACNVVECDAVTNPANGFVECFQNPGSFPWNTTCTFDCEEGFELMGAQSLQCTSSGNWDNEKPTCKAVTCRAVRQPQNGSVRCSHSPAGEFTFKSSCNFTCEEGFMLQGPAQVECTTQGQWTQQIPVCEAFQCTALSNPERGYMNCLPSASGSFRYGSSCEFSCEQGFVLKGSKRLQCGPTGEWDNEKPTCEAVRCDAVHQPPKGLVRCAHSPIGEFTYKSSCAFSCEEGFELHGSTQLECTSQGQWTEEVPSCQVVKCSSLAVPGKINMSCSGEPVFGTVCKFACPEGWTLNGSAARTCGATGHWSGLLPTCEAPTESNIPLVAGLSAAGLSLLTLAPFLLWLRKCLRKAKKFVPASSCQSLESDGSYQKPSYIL
Sequence of human Retinoid X Receptor beta (RXRb), RXRB (gene 6257) (P28702 whole entry, looked up): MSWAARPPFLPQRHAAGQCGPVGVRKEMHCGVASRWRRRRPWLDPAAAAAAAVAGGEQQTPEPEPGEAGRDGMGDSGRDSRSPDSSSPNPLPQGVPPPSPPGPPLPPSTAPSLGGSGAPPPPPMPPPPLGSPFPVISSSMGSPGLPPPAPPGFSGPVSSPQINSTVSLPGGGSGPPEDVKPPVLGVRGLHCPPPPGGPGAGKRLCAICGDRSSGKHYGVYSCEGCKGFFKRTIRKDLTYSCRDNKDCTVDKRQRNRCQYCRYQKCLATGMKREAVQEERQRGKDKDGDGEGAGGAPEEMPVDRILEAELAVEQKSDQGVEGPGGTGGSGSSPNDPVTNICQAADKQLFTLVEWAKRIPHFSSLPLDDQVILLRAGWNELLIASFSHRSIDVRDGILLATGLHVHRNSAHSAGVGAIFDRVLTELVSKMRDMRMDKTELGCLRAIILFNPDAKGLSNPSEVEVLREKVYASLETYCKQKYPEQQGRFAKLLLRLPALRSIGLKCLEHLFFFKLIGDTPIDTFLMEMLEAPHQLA

With `CCCCCCC(C)OC(=O)CCCCC(=O)OC(C)CCCCCC` (configuration not stated), the compound was called inactive in experiment [1], in experiment [3], in [4], in experiment [5], in experiment [6] and in [7]. For the same compound, the outcome in experiment [8], in [9], in [10], in [11], in experiment [12] and in experiment [13] was inactive. The outcome in [14], in experiment [15], in experiment [16] and in experiment [17] was inactive. Moreover, the AC50 in [2] was 16.3 µM (active).

As to `c1ccc(B(c2ccccc2)c2ccccc2)cc1`, the call in experiment [1], in experiment [18] and in experiment [10] was inactive. In addition, the AC50 in experiment [2] was 100 µM (active).

Turning to `OCC(F)(F)C(F)(F)C(F)(F)C(F)(F)C(F)(F)C(F)F`, the outcome in experiment [19], in [3], in experiment [4], in [5], in [6] and in [7] was inactive. In addition, the result in experiment [8], in experiment [9], in [10], in experiment [11], in [12] and in [14] was inactive. Besides, the result in experiment [15] and in [17] was inactive.

Take `FC1CC(F)(F)C(F)(F)C1(F)F` (configuration not stated): the compound was called inactive in [19], in experiment [18], in experiment [3], in [4], in experiment [5] and in experiment [6]. The outcome in [7], in experiment [8], in experiment [9], in experiment [11], in [12] and in [14] was inactive. The outcome in [15] and in experiment [17] was inactive.

For `Nc1ccc(Oc2cccc(Oc3ccc(N)cc3)c2)cc1`, the call in experiment [19] and in [10] was inactive.

Regarding `CCCCOCCOCCOC(=O)CCCCC(=O)OCCOCCOCCCC`, the call in [19], in experiment [2], in experiment [18], in experiment [3], in experiment [4] and in experiment [5] was inactive. Further, the result in [6], in experiment [7], in experiment [9], in experiment [10], in experiment [11] and in experiment [12] was inactive. Also, the result in experiment [13], in experiment [14], in [15], in experiment [16] and in [17] was inactive.

`OCC(F)(F)C(F)(F)C(F)(F)C(F)(F)C(F)(F)C(F)(F)F`: the compound was classed as inactive in experiment [19], in experiment [2], in experiment [18], in experiment [3], in experiment [4] and in [5]. The outcome in experiment [6], in [7], in experiment [8], in [9], in [10] and in experiment [11] was inactive. Besides, the outcome in experiment [12], in experiment [14], in experiment [15], in experiment [16] and in experiment [17] was inactive. Further, the results for the AC50 in experiment [11] and in [14] were 58.5 µM (active) and 43.6 µM (active), respectively.

`OCCCC(F)(F)C(F)(F)C(F)(F)C(F)(F)C(F)(F)C(F)(F)C(F)(F)F`: the AC50 in [1] was 42.3 µM (active); in [2], 6.49 µM (active) and 7.94 µM (active); in experiment [3], 23.3 µM (active) and 48.9 µM (active); in [4], 44.1 µM (active) and 47.9 µM (active); in [5], 30.8 µM (active) and 44.4 µM (active); in experiment [6] it was 45.7 µM (active) and 45.1 µM (active). The AC50 in experiment [7] was 44.1 µM (active) and 36.1 µM (active); in experiment [8], 44.9 µM (active) and 47.6 µM (active); in [9], 49.2 µM (active) and 43.7 µM (active); in experiment [11], 32.6 µM (active) and 45.2 µM (active); in [12] it was 49.7 µM (active) and 48.3 µM (active); in experiment [14], 41.8 µM (active). Further, the AC50 in experiment [15] is 49.4 µM (active) and 48.3 µM (active). The call in experiment [1], in experiment [10], in experiment [14] and in experiment [17] was inactive.

Take `O=C(OCCOCCOCCOC(=O)c1ccccc1)c1ccccc1`: the outcome in experiment [19], in experiment [2] and in [10] was inactive.

For orientation: AC50 means the concentration at which the activity in the assay is half-maximal.
